{"source": "PubChem BioAssay AID463173", "about": "(ICCB-Longwood Screening Facility, Harvard Medical School, 2010)", "note": "The whole screen tested about 52,000 compounds, of which about 4,300 (8.3%) were called active. Cut-off read from the data, not from the text of the source: active = survival mostly below about 52% (no sharp cut-off); inactive = mostly above about 56%. For the sample, actives were picked, then their nearest neighbours and some compounds at random."}
{"system": "DeltatarO mutant", "assay": "growth inhibition of S. aureus wild type versus tarO mutant, primary screen, teichoic acid synthesis inhibitors, RN4220, OD600 (AID 463173)", "conditions": "OD600, 18 h, active compounds read low, screened at 18.75 µg/mL (by protocol)"}
{"smiles": "CCCCN(c1ccccc1)S(=O)(=O)c1cc2c3c(c1)C(C)C(=O)N3CCC2", "note": "(stereo unspecified)", "survival": "69% (inactive)"}
{"smiles": "COc1ccccc1Nc1cc(C(=O)NCc2cccs2)c2ccccc2n1", "survival": "73% (inactive)"}
{"smiles": "Cn1c(SCc2ccccc2F)nc2c([nH]c3ccccc32)c1=O", "survival": "97% (inactive)"}
{"smiles": "COc1ccccc1N1CCN(C(=O)c2cc3c(=O)n(Cc4cccs4)ccc3nc2C)CC1", "survival": "74% (inactive)"}
{"smiles": "O=C(Cn1nc2c(cc1=O)CCCC2)NCc1ccccc1", "survival": "105% (inactive)"}
{"smiles": "COc1cc(/C=C/c2nc(C#N)c(N3CCCCC3)o2)cc(OC)c1OC", "survival": "89% (inactive)"}
{"smiles": "Cc1ccc(CNC(=O)CCCCn2c(=O)c3ccccc3n(Cc3ccc(C)cc3)c2=O)cc1", "survival": "67% (inactive)"}
{"smiles": "CC(=NC1CC1)C1=C(O)c2ccccc2C1=O", "survival": "92% (inactive)"}
{"smiles": "Nc1nnc(SCC(=O)C2CC2)s1", "survival": "80% (inactive)"}
{"smiles": "Cc1ccccc1C(=O)Nc1ccc2nc(N3CCCCC3)cc(C)c2c1", "survival": "32% (active)"}
{"smiles": "CCc1ccccc1NC(=O)c1ccc2c(c1)N(Cc1cccc(Cl)c1)C(=O)c1ccccc1S2(=O)=O", "survival": "81% (inactive)"}
{"smiles": "CCC(C)n1c(=O)c2sccc2n2c(CCCC(=O)N3CCN(c4ccccc4)CC3)nnc12", "note": "(stereo unspecified)", "survival": "89% (inactive)"}
{"smiles": "CCCc1ccc(OCC(=O)Nc2sc3c(c2C(=O)OCC)CCC(C(C)(C)C)C3)cc1", "note": "(stereo unspecified)", "survival": "125% (inactive)"}
{"smiles": "CCCSc1ncc(Cl)c(C(=O)Nc2c(C(=O)Nc3ccc(C)cc3)oc3ccccc23)n1", "survival": "62% (inactive)"}
{"smiles": "COc1cccc(C(=O)NCC(c2ccc(N(C)C)cc2)N2CCc3ccccc32)c1", "note": "(stereo unspecified)", "survival": "144% (inactive)"}
{"smiles": "CCCCN(CC)CCCNC(=O)c1cn(C)c(=O)c2c1c1ccccc1n2C", "survival": "139% (inactive)"}
{"smiles": "CCCC1(C(=O)OC)NC(c2ccc(OC)c(OC)c2)C2C(=O)N(c3ccc4c(c3)OCO4)C(=O)C21", "note": "(stereo unspecified)", "survival": "84% (inactive)"}
{"smiles": "Cc1ccc(Cl)cc1N1CCN(CCNC(=O)Nc2ccccc2Cl)CC1", "survival": "77% (inactive)"}
{"smiles": "COc1ccc(CNC(=O)c2ccc3c(c2)N(Cc2c(F)cccc2Cl)C(=O)CS3)cc1", "survival": "124% (inactive)"}
{"smiles": "COc1ccc(NC(=O)N2CCc3c(sc4c3CCCC4)C2c2ccccc2OC)cc1", "note": "(stereo unspecified)", "survival": "54% (active)"}
{"smiles": "COc1ccc(S(=O)(=O)N2CCN(c3ccccc3F)CC2)cc1-c1noc(C)n1", "survival": "59% (inactive)"}
{"smiles": "CCC(C)NC(=O)CCC(=O)N1Cc2ccccc2Oc2ncccc21", "note": "(stereo unspecified)", "survival": "117% (inactive)"}
{"smiles": "Cc1ccccc1C(=O)Nc1sc2c(c1C(=O)O)CCC(C(C)(C)C)C2", "note": "(stereo unspecified)", "survival": "-2% (active)"}
{"smiles": "Cc1cccc(OCC(=O)Nc2cccc(OCc3cc(=O)n4cccc(C)c4n3)c2)c1", "survival": "109% (inactive)"}
{"smiles": "N#Cc1ccc(CSCC(=O)NN=C2CCCC2)cc1", "survival": "65% (inactive)"}
{"smiles": "CC(C)c1nn2c(=O)cc(COC(=O)C3CCCCC3)nc2s1", "survival": "94% (inactive)"}
{"smiles": "COc1ccc(N2CCN(C(=O)Cn3ncc4c3-c3cc(C)ccc3OC4)CC2)cc1", "survival": "122% (inactive)"}
{"smiles": "COc1cccc(NS(=O)(=O)c2ccc3[nH]cc(C(=O)NC4CCCCC4)c(=O)c3c2)c1", "survival": "35% (active)"}
{"smiles": "Cc1ccc(SCC(=O)Nc2ccc3oc(-c4ccc(F)cc4)nc3c2)cc1", "survival": "80% (inactive)"}
{"smiles": "O=C1c2oc3ccc(F)cc3c(=O)c2C(c2cccc([N+](=O)[O-])c2)N1CCCN1CCOCC1", "note": "(stereo unspecified)", "survival": "84% (inactive)"}
{"smiles": "COC(=O)c1cc2oc(C)cc2n1Cc1cc(C)ccc1C", "survival": "-9% (active)"}
{"smiles": "CC(C)c1nc2ccc(C(=O)NCc3ccc(F)cc3)cc2o1", "survival": "78% (inactive)"}
{"smiles": "Cc1cc(Nc2cccc(Cl)c2C)n2nc(Cc3ccccc3)nc2n1", "survival": "49% (active)"}
{"smiles": "CCOC(=O)c1cc(-c2ccccc2)n(CC(=O)NCc2ccccc2OC)c1C", "survival": "101% (inactive)"}
{"smiles": "CCCOc1ccc(CN2C(=O)C(=O)c3cccc(C)c32)cc1", "survival": "39% (active)"}
{"smiles": "Cc1ccc(CNC(=O)CN2C(=O)COc3ccc(S(=O)(=O)Nc4ccccc4)cc32)cc1", "survival": "-4% (active)"}
{"smiles": "Cc1ccc(NC(=O)CSc2nc(-c3ccco3)cc(C(F)(F)F)n2)cc1", "survival": "129% (inactive)"}
{"smiles": "CCSc1nc2sc3c(c2c(=O)n1-c1ccc(C)c(Cl)c1)CCN(C(C)=O)C3", "survival": "61% (inactive)"}
{"smiles": "O=C(Nc1nc2c(s1)CCCCCC2)Nc1ccc(F)cc1F", "survival": "0% (active)"}
{"smiles": "COc1ccc(N2CCN(C(=O)Nc3ccccc3Cl)CC2)cc1", "survival": "167% (inactive)"}
{"smiles": "COc1ccc(S(=O)(=O)n2nc(C)c(S(=O)(=O)N3CCC(C)CC3)c2C)cc1OC", "survival": "70% (inactive)"}
{"smiles": "O=C(Nc1c(C(=O)N2CCN(c3ccccc3F)CC2)oc2ccccc12)c1ccc(Br)o1", "survival": "80% (inactive)"}
{"smiles": "CCSc1nc(-c2cccc(Cl)c2)nc2c1Cc1c(CO)cnc(C)c1O2", "survival": "116% (inactive)"}
{"smiles": "CC(C)c1nn2c(=O)cc(COC(=O)c3ccccc3Cl)nc2s1", "survival": "88% (inactive)"}
{"smiles": "CCc1ccc(CNC(=O)C2CCN(C(=O)N3CC(CC)Oc4ccc(C)cc43)CC2)cc1", "note": "(stereo unspecified)", "survival": "55% (inactive)"}
{"smiles": "CCCCN(C)CCCNC(=O)C1CCN(S(=O)(=O)CC)CC1", "survival": "108% (inactive)"}
{"smiles": "CCc1cccc(NC(=O)C(Cc2ccccc2)n2cccc2)c1", "note": "(stereo unspecified)", "survival": "18% (active)"}
{"smiles": "Cc1ccc(CNC(=O)CN(c2ccc(Cl)cc2Cl)S(=O)(=O)c2ccccc2)cc1", "survival": "47% (inactive)"}
{"smiles": "Cc1cccc(-c2nc(SCCCOc3ccc(Cl)c(C)c3)n3[nH]c(=O)cc3n2)c1", "survival": "72% (inactive)"}
{"smiles": "CCn1c2c(c(=O)n3ncc(C(=O)Nc4ccc(C(=O)OC)cc4)c13)CN(Cc1ccc(OC)cc1)CC2", "survival": "81% (inactive)"}
{"smiles": "Cc1ccc(-c2cc3nc(-c4ccccc4)cc(C(F)(F)F)n3n2)cc1", "survival": "69% (inactive)"}
{"smiles": "O=S(=O)(NCCc1nnc2ccc(SCc3ccc(Cl)cc3Cl)nn12)c1ccccc1", "survival": "37% (active)"}
{"smiles": "O=C(NCCc1ccc(Cl)cc1)c1c2c(nc3ccccc13)C(=O)N(C1CCCCC1)C2", "survival": "92% (inactive)"}
{"smiles": "Cc1c(Cl)cccc1N1C(N)=C(C#N)C(c2cc(CN3CCOCC3)cs2)C2=C1CCCC2=O", "note": "(stereo unspecified)", "survival": "128% (inactive)"}
{"smiles": "CCOc1ccc(CCNS(=O)(=O)c2cc(Br)cc3c2N(C(C)=O)CC3)cc1OCC", "survival": "103% (inactive)"}
{"smiles": "Fc1ccc(C(NCCc2ccc(Cl)cc2)c2nnc(-c3ccccc3)o2)c(Cl)c1", "note": "(stereo unspecified)", "survival": "-2% (active)"}
{"smiles": "CCCC(=O)NCCc1nc2ccccc2n1Cc1c(F)cccc1Cl", "survival": "69% (inactive)"}
{"smiles": "CCN(C(=O)c1coc(=O)c2ccccc12)c1ccccc1C", "survival": "113% (inactive)"}
{"smiles": "Cc1cccc(OCC(=O)NC(Cc2c[nH]c3ccccc23)C(=O)O)c1C", "note": "(stereo unspecified)", "survival": "48% (inactive)"}
{"smiles": "CC(=O)Nc1nonc1-c1nnc(SCC(=O)Nc2cccc(C)c2C)n1-c1ccccc1", "survival": "61% (inactive)"}
{"smiles": "O=C(CNC(=O)c1ccc(Cl)cc1)OCc1cc(=O)n2nc(C3CC3)sc2n1", "survival": "67% (inactive)"}
{"smiles": "CS(=O)(=O)N1CCc2cc(C(=O)Nc3ccc(S(N)(=O)=O)cc3)ccc21", "survival": "48% (inactive)"}
{"smiles": "CCOC(=O)c1cnc2c(C)c(C)ccc2c1NCCCCCO", "survival": "84% (inactive)"}
{"smiles": "Cc1ccc2nc(Cl)c3cc(C(=O)NC4CCCCC4)sc3c2c1", "survival": "52% (inactive)"}
{"smiles": "CCn1cc2nc(SCc3cccc(Cl)c3)n(Cc3ccc(C)cc3)c(=O)c2n1", "survival": "44% (inactive)"}
{"smiles": "CN(Cc1ccccc1)C1CCNCC1", "survival": "90% (inactive)"}
{"smiles": "COc1ccc(Cn2c(CO)cnc2SCC(=O)NCc2ccco2)cc1", "survival": "-5% (active)"}
{"smiles": "CCc1ccc(OCC(=O)Nc2ccc(Cl)c(-c3nc4cc(C)cc(C)c4o3)c2)cc1", "survival": "35% (active)"}
{"smiles": "COc1ccc2c(CNC3CCCC3)c(C(=O)O)n(Cc3ccccc3C)c2c1", "survival": "95% (inactive)"}
{"smiles": "CC1=C(C(N)=O)C(c2cccc(Br)c2)n2nc(SCc3ccccc3)nc2N1", "note": "(stereo unspecified)", "survival": "76% (inactive)"}
{"smiles": "O=C(Nc1ccc(S(=O)(=O)N2CCC(c3nc4ccccc4s3)CC2)cc1)c1ccc(F)cc1", "survival": "63% (inactive)"}
{"smiles": "N#C/C(=C\\Nc1ccccc1O)c1nc2ccccc2o1", "survival": "1% (active)"}
{"smiles": "CCC(C)NC(=O)CSc1nc(-c2ccc(F)cc2)cc(C(F)(F)F)n1", "note": "(stereo unspecified)", "survival": "86% (inactive)"}
{"smiles": "Cc1cccc(CC(=O)NC2CC(=O)N(c3ccc4c(c3)OCCO4)C2)c1", "note": "(stereo unspecified)", "survival": "72% (inactive)"}
{"smiles": "CC(=O)c1cccc(NC(=O)Cn2c(-c3cncs3)nc3ccccc32)c1", "survival": "67% (inactive)"}
{"smiles": "CN(C1CCCCC1)S(=O)(=O)c1ccc(F)c(C(=O)Nc2ccc(C(F)(F)F)cc2)c1", "survival": "83% (inactive)"}
{"smiles": "CN1C(=O)c2ccccc2Sc2ccc(NC(=O)COc3ccc(F)cc3)cc21", "survival": "87% (inactive)"}
{"smiles": "Cc1oc(-c2ccc(C(=O)NCc3ccccc3)cc2)nc1CS(=O)(=O)c1ccccc1", "survival": "88% (inactive)"}
{"smiles": "O=C(NCc1cccc(Br)c1)C1CCCCN1S(=O)(=O)c1ccc(F)cc1", "note": "(stereo unspecified)", "survival": "89% (inactive)"}
{"smiles": "COc1ccc2oc(-c3cccc(NC(=O)c4ccc(C#N)cc4F)c3)nc2c1", "survival": "79% (inactive)"}
{"smiles": "Cc1ccc(CSc2nc3c([nH]c4ccccc43)c(=O)n2C)cc1", "survival": "94% (inactive)"}
{"smiles": "COc1ccc(Cl)cc1NC(=O)c1noc2c1CCc1ccccc1-2", "survival": "71% (inactive)"}
{"smiles": "CCN(CC)CCNC(=O)C(=O)NCC(c1cccnc1)N1CCN(c2ccccc2)CC1", "note": "(stereo unspecified)", "survival": "100% (inactive)"}
{"smiles": "CC(Sc1nccn1C)C(=O)Nc1ccccc1C#N", "note": "(stereo unspecified)", "survival": "85% (inactive)"}
{"smiles": "COCCn1ccc2c(OCC(=O)Nc3cccc(OC)c3)cccc2c1=O", "survival": "92% (inactive)"}
{"smiles": "Cc1ccccc1-c1noc(-c2ccc(N3CCCC3)c([N+](=O)[O-])c2)n1", "survival": "65% (inactive)"}
